Where a name gives a salt, the structure may show the parent alone.
These compounds were tested on Danio rerio larvae (5 dpf) (assay: activity during period 15 (no stimuli), difference vs DMSO (percentage points (treated minus DMSO)); higher = more of the behaviour than the DMSO vehicle control). Details: 10 µM; exposure time: 3 h pre-incubation + 3 h imaging.
Method: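 5-dpf wild-type zebrafish larvae were imaged in 96-well plates. They were treated with 190 Tocris FDA-approved drugs at 10 µM (1 µl/ml DMSO) for 3 h before and 3 h during imaging at 28.5 °C, 48 larvae per drug. Automated image analysis gave % time moving and optomotor responses. Values are drug group mean minus DMSO vehicle mean (n=844), in percentage points, for 10 behaviours.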

Compound	activity during period 15
Cc1cccc(C)c1OCC(C)N (stereo not given) [Mexiletine hydrochloride]	6.49
COc1cc([C@@H]2c3cc4c(cc3[C@@H](O[C@@H]3O[C@@H]5CO[C@@H](C)O[C@H]5[C@H](O)[C@H]3O)[C@H]3COC(=O)[C@H]23)OCO4)cc(OC)c1O [Etoposide]	-4.13
COc1cc(Nc2c(C#N)cnc3cc(OCCCN4CCN(C)CC4)c(OC)cc23)c(Cl)cc1Cl [Bosutinib]	-11.7
Nc1nc(Cl)nc2c1ncn2[C@@H]1O[C@H](CO)[C@@H](O)[C@@H]1F [Clofarabine]	-4.3
CC1=Nc2ccc(Cl)cc2S(=O)(=O)N1 [Diazoxide]	2.35
CC1CNc2c(cccc2S(=O)(=O)N[C@@H](CCCNC(=N)N)C(=O)N2CC[C@@H](C)C[C@@H]2C(=O)O)C1 (stereo not given in full) [Argatroban]	-2.33
CN1CCN(CCCN2c3ccccc3Sc3ccc(Cl)cc32)CC1 [Prochlorperazine dimaleate]	16.6
CCCCC(=O)N(Cc1ccc(-c2ccccc2-c2nnn[nH]2)cc1)[C@H](C(=O)O)C(C)C [Valsartan]	9.35
CCOc1cc(CC(=O)N[C@@H](CC(C)C)c2ccccc2N2CCCCC2)ccc1C(=O)O [Repaglinide]	-1.47
CCOc1nc2cccc(C(=O)O)c2n1Cc1ccc(-c2ccccc2-c2noc(=O)[nH]2)cc1 [Azilsartan]	3.86
CC(=O)Nc1ccc(O)cc1 [Acetaminophen]	8.08
Nc1cccc2c1CN(C1CCC(=O)NC1=O)C2=O (stereo not given) [Lenalidomide]	4.34
COc1cccc2c1C(=O)c1c(O)c3c(c(O)c1C2=O)C[C@@](O)(C(=O)CO)C[C@@H]3O[C@H]1C[C@H](N)[C@H](O)[C@H](C)O1 [Doxorubicin hydrochloride]	-10.6
CN1CC(=O)N2[C@H](c3ccc4c(c3)OCO4)c3[nH]c4ccccc4c3C[C@@H]2C1=O [Tadalafil]	-1.47
CCC(=O)O[C@]1(C(=O)SCF)[C@H](C)C[C@H]2[C@@H]3C[C@H](F)C4=CC(=O)C=C[C@]4(C)[C@@]3(F)[C@@H](O)C[C@@]21C [Fluticasone propionate]	8.18
COc1cc2ncnc(Nc3ccc(F)c(Cl)c3)c2cc1OCCCN1CCOCC1 [Iressa]	-0.986
N#C[C@@H]1C[C@@H]2C[C@@H]2N1C(=O)[C@@H](N)C12CC3CC(CC(O)(C3)C1)C2 [Saxagliptin hydrochloride]	5.2
CN1CCN2c3ncccc3Cc3ccccc3C2C1 (stereo not given) [Mirtazapine]	4.7
CCc1ccc(CCOc2ccc(CC3SC(=O)NC3=O)cc2)nc1 (stereo not given) [Pioglitazone hydrochloride]	-0.879
CCCCCCCCc1ccc(CCC(N)(CO)CO)cc1	-23.3

Compound	activity during period 15
C[C@H](Cc1cc2c(c(C(N)=O)c1)N(CCCO)CC2)NCCOc1ccccc1OCC(F)(F)F [Silodosin]	-7.59
Nc1ncn([C@@H]2O[C@H](CO)[C@@H](O)[C@H]2O)c(=O)n1 [5-Azacytidine]	1.42
COc1ccc(C[C@@H](C)NC[C@H](O)c2ccc(O)c(NC=O)c2)cc1 [Arformoterol tartrate]	46.5
Nc1nc(F)nc2c1ncn2[C@@H]1O[C@H](CO)[C@@H](O)[C@@H]1O [Fludarabine]	-6.57
O=C(c1ccc(OCCN2CCCCC2)cc1)c1c(-c2ccc(O)cc2)sc2cc(O)ccc12 [Raloxifene hydrochloride]	-8.58
CN1CC[C@@H](NC(=O)Nc2ccc(C#N)cc2)C[C@@H]1c1nc2ccccc2[nH]1	-0.815
COc1ccc(Cl)cc1C(=O)NCCc1ccc(S(=O)(=O)NC(=O)NC2CCCCC2)cc1 [Glibenclamide]	-4.16
NS(=O)(=O)Cc1noc2ccccc12 [Zonisamide]	-7.11
Cc1ccsc1C(=CCCN1CCC[C@@H](C(=O)O)C1)c1sccc1C [Tiagabine hydrochloride]	10.4
CC(C)(C(=O)O)c1ccc(C(O)CCCN2CCC(C(O)(c3ccccc3)c3ccccc3)CC2)cc1 (stereo not given) [Fexofenadine hydrochloride]	1.68
CNC(=O)c1ccccc1Sc1ccc2c(/C=C/c3ccccn3)n[nH]c2c1 [Axitinib]	3.22
CC(C)c1nc(N(C)S(C)(=O)=O)nc(-c2ccc(F)cc2)c1/C=C/[C@@H](O)C[C@@H](O)CC(=O)O [Rosuvastatin calcium]	15.5
CNS(=O)(=O)Cc1ccc2[nH]cc(CCN(C)C)c2c1 [Sumatriptan succinate]	3.89
CNC(=O)c1cc(Oc2ccc(NC(=O)Nc3ccc(Cl)c(C(F)(F)F)c3)cc2)ccn1 [Sorafenib]	8.65
COc1cc2nc(N3CCN(C(=O)c4ccco4)CC3)nc(N)c2cc1OC [Prazosin hydrochloride]	1.78
Brc1c(NC2=NCCN2)ccc2nccnc12	-19.4
CC(C)n1c(/C=C/C(O)CC(O)CC(=O)O)c(-c2ccc(F)cc2)c2ccccc21 (stereo not given) [Fluvastatin sodium]	5.99
NC(=O)N1c2ccccc2C=Cc2ccccc21 [Carbamazepine]	-0.716
CN(C)CCC[C@@]1(c2ccc(F)cc2)OCc2cc(C#N)ccc21 [Escitalopram oxalate]	-18.3
CN(C)C(=N)NC(=N)N [Metformin hydrochloride]	-4.35
